Experimental findings from PubChem BioAssay AID463173 (ICCB-Longwood Screening Facility, Harvard Medical School, 2010) are described below.

Hit rate of the full screen: of about 52,000 compounds, about 4,300 (8.3%) were called active. Rule as the data show it: active = survival mostly below about 52% (no sharp cut-off); inactive = mostly above about 56%. The list comes from a sample in which actives are over-represented; it also holds similar structures and randomly drawn compounds.

In the assay the test system is DeltatarO mutant. Briefly: S. aureus survival, RN4220 and DeltatarO strains – OD600, teichoic acid synthesis inhibitors, primary screen (AID 463173). The settings on record: S. aureus RN4220 wild type/DeltatarO growth, OD600, 18 h, stronger effect = lower value, screened at 18.75 µg/mL (by protocol).
On to `CCCCC(Sc1nc2cc3c(cc2c(=O)n1CCCC(=O)NCc1ccc2c(c1)OCO2)OCO3)C(=O)OCC` (stereo not drawn), for which the survival is 82% (inactive). As to `CCC(=O)N1CCc2cc(OC)c(OC)cc2C1COc1ccc2c(C)cc(=O)oc2c1` (stereo not drawn), the survival is 136% (inactive). Next, `CC(C)c1ccc(NC(=O)C2CCCN2S(=O)(=O)c2ccc3nc(-c4ccccc4)[nH]c3c2)cc1` (stereo not drawn): 44% (inactive).

Consider `CCOc1ccc(NC(=O)Cn2cc(S(=O)(=O)N3CCN(c4ccccc4F)CC3)c3ccccc3c2=O)cc1`, for which the survival is 89% (inactive). In the case of `CCN(CC)C(NC(=O)c1ccccc1)C(=O)c1ccccc1` (stereo not drawn), the survival is 85% (inactive). Next, `O=C(NCCc1ccc(Cl)cc1)c1nnc(Cc2ccc(Cl)cc2Cl)o1`: 96% (inactive); `O=C(NCC(c1ccco1)S(=O)(=O)c1ccc(Cl)cc1)c1ccc(C(F)(F)F)cc1` (stereo not drawn): 17% (active); `CCOc1ccc(C(=O)Nc2cc(-c3nc4ccccc4o3)ccc2C)cc1Cl`: 51% (inactive). Turning to `Cn1c(C(=O)NCCc2ccccc2)cc2c(=O)n3ccccc3nc21`, the survival was 48% (active). In the case of `COc1ccc(-c2cn3c(n2)sc2cc(C(=O)NCCCc4ccccc4)ccc23)cc1`, the survival was 65% (inactive). On to `O=C(NC1CC(=O)N(c2ccccc2)C1)c1ccc(S(=O)(=O)N2CCCCC2)cc1` (stereo not drawn), for which the survival is 17% (active).

Regarding `O=C(Cn1c(=O)n(CCCS(=O)(=O)C2CCCCC2)c(=O)c2ccccc21)Nc1ccccc1C(F)(F)F`, the survival is 91% (inactive).

On to `Cc1nc2sccn2c1-c1csc(Nc2cccc(Cl)c2C)n1`, for which the survival is 15% (active). With `CCOC(=O)c1c(-c2ccccc2)oc2ccc(OCc3cccc(Br)c3)cc12`, the survival is 38% (active).

Turning to `O=C(NC1CCS(=O)(=O)C1)Sc1ccccc1` (stereo not drawn), the survival is 96% (inactive).

Turning to `Cc1ccc2c(=O)c(C(=O)c3ccc(F)cc3)cn(CC(=O)NCc3ccccc3)c2n1`, the survival is 82% (inactive). `CCn1c2ccccc2c2cc(NC(=O)COc3cccc(C)c3)ccc21`: the survival was 27% (active). Next, `CC(C(=O)NCc1ccco1)N1C(=O)c2ccccc2C1=O` (stereo not drawn): 57% (inactive). For the molecule `COc1cccc2cc(-c3nc(-c4ccc(C)cc4)c(C)s3)c(=O)oc12`, the survival was 46% (active). With `Cc1ccc(C)c(N2CCN(Cc3csc(C)c3C)CC2)c1`, the survival was 77% (inactive).

With `COc1ccc(-c2nc(CSCC(=O)NCCc3ccc(C)cc3)c(C)o2)cc1OC`, the survival is 56% (inactive). Next, `Cc1cc(C)c(OCC(=O)N(Cc2ccc(N(C)C)cc2)Cc2ccco2)c(C)c1`: 49% (inactive). For the molecule `Cc1ccc(CNC(=O)CN2C(=O)CCn3nc(-c4ccccc4)cc32)cc1`, the survival is 72% (inactive).

In the case of `CCc1ccc(CN2C(=O)c3ccccc3C2C(=O)NC2CCCCCC2)cc1` (stereo not drawn), the survival was 75% (inactive). `CCCCN(CC)CCNC(=O)CN1C(=O)COc2ccc(S(=O)(=O)N3CCOCC3)cc21`: the survival is 86% (inactive).

Consider `Clc1ccc(NCCC2=CCCCC2)nn1`, for which the survival is 84% (inactive). Next, `COCCN1Cc2cc3cc4c(cc3nc2SC1=Nc1cccc(OC)c1)OCO4`: 87% (inactive). For `COc1ccc(Nc2c3c(nc4ccccc24)CCC3)cc1Cl`, the survival was 59% (inactive).

For `O=C(NCCCN1CCN(c2ccccc2)CC1)c1sc2ncccc2c1-n1cccc1`, the survival is 91% (inactive). With `COc1ccc(NC(=O)c2oc3ccccc3c2NC(=O)C2CCCCC2)c(OC)c1`, the survival was 74% (inactive). Regarding `Cc1cccc(C(C)C)c1NC(=O)c1ccc2c(c1)CCN2S(C)(=O)=O`, the survival was 74% (inactive). Next, `Cc1cccc(CC(=O)Nc2ccc3nc(N4CCC(C)CC4)cc(C)c3c2)c1`: 4% (active); `Cc1cccc(NC(=O)c2sc3ncnc(N(C)C4CCCCC4)c3c2C)c1C`: 118% (inactive); `COc1ccccc1NC(=O)N1CCN(c2cc(-c3ccccc3)nc3ncnn23)CC1`: 66% (inactive).

Consider `O=C1Nc2ccccc2Oc2cc(Oc3cccc(Cl)c3)ccc21`, for which the survival is 46% (inactive). With `Cc1cccc(CN2CCN(CC(=O)NCc3ccc(Cl)cc3)C2=O)c1`, the survival was 72% (inactive). For the molecule `O=C(NC1CC(=O)N(c2cccc(F)c2)C1)c1ccc(S(=O)(=O)N2CCCCC2)cc1` (stereo not drawn), the survival is 91% (inactive). Regarding `CCOC(=O)c1ccc(N2C(=O)c3n[nH]c(-c4ccco4)c3C2c2ccc(F)cc2)cc1` (stereo not drawn), the survival is 22% (active). Next, `Cc1ccc(Cl)cc1-n1ncc2c(NCCC3=CCCCC3)ncnc21`: 91% (inactive). Next, `CCC(CO)NC(=O)C(=O)Nc1c2c(nn1-c1ccc(F)cc1)CSC2` (stereo not drawn): 80% (inactive). As to `Cc1ccccc1NC(=O)Nc1nnc(N2CCCCCC2)s1`, the survival was 94% (inactive).

As to `Cc1cc(NC(=O)CN2CCC(O)CC2)nc2c1c(=O)oc1ccccc12`, the survival is 83% (inactive).

`Cc1cccc(Cc2cnc(NC(=O)C3Cc4ccc(C)cc4C(=O)O3)s2)c1` (stereo not drawn): the survival was 85% (inactive). Consider `Cc1ccc(C)c(Nc2nn3c(=O)c4ccc(C(=O)NCc5ccccc5)cc4nc3s2)c1`, for which the survival is 55% (inactive).

With `CCOc1ccc(OCC(=O)Nc2c(C(=O)Nc3ccc(C)cc3)oc3ccccc23)cc1`, the survival was 73% (inactive). For the molecule `COc1ccc(Br)cc1CNC(=O)CN1CCSc2ccccc21`, the survival was 88% (inactive). Next, `CCCCCn1c(NCc2ccccc2OC)nc2ccccc21`: -1% (active); `Cc1ccccc1NC(=O)NCCc1c[nH]c2ccccc12`: 47% (inactive). Next, `CCOc1ccc(CNCc2c(C(=O)O)c(C)n(Cc3ccc(F)cc3Cl)c2C)cc1`: 118% (inactive); `COc1ccc(N2CC(NC(=O)C3CC3)CC2=O)cc1OC` (stereo not drawn): 73% (inactive); `COc1ccc(N2C(=O)CSC23C(=O)N(CC(=O)NCCc2ccccc2)c2ccccc23)cc1` (stereo not drawn): 94% (inactive). Regarding `CCOc1ccc(NC(=O)c2cc3c(s2)-c2ccccc2OC3)cc1`, the survival is 95% (inactive). As to `c1ccc(-c2nnc(SCc3cccnc3)o2)cc1`, the survival is 54% (active).

With `Cc1cccc(NC(=O)c2sc3nc(N4CCOCC4)c4c(c3c2N)CC(C)(C)OC4)c1`, the survival is 91% (inactive). Turning to `Cc1ccc(NC(=O)Cn2nnc3sc(-c4ccccc4)cc3c2=O)cc1Cl`, the survival is 52% (inactive).

As to `CCOC(=O)C1CCN(C(=O)c2ccc(C)c(NC(=O)c3nsc4ccccc34)c2)CC1`, the survival is 88% (inactive). Regarding `CN(C)c1ccc(-c2nnc(SCC3CCCO3)n2C)cc1` (stereo not drawn), the survival is 82% (inactive). As to `COc1ccc(CNC(=O)Cc2c(C(=O)O)c(C)cn2C)cc1`, the survival is 94% (inactive).

Regarding `COc1cc(NC(=O)Cc2noc3ccccc23)cc(OC)c1OC`, the survival was 57% (inactive). `COc1ccc2c(CNC3CCC(C)CC3)c(C(=O)O)n(Cc3ccc(F)cc3)c2c1` (stereo not drawn): the survival was 70% (inactive). With `Cc1ccc(CNC(=O)c2c[nH]n3c(=O)c(Cc4ccc(Cl)cc4)c(C)nc23)cc1`, the survival was -12% (active). Consider `COC(=O)c1ccccc1NC(=O)c1cc2ccccn2n1`, for which the survival is 73% (inactive). On to `Cc1ccsc1CN(C(=O)COc1ccc(Cl)cc1)C1CCS(=O)(=O)C1` (stereo not drawn), for which the survival was 86% (inactive). With `COc1ccc(CCNS(=O)(=O)c2cc(-c3onc(C)c3C)ccc2OC)cc1OC`, the survival was -1% (active). Next, `CCCc1nn2c(=O)cc(COC(=O)c3cccc(NC(=O)c4ccc(OCC)cc4)c3)nc2s1`: 0% (active).

Take `Cc1ccc(C)c(CSc2ccc3nnc(CCNS(=O)(=O)c4ccccc4)n3n2)c1`: the survival is 75% (inactive). Take `Cc1ccc(C)c(CN2C(=O)c3ccccc3Sc3ccc(C(=O)NC4CCCC4)cc32)c1`: the survival was 128% (inactive).

`COc1cccc(-n2c(SCC(=O)Nc3cccc(Cl)c3)nc3c(oc4ccccc43)c2=O)c1`: the survival was 85% (inactive).
